Experimental data published in PubChem BioAssay AID1159580 (chemical genetic matrix, 2015).
“And” between values parts separate entries of the source, which are not always exact repeats. Identical values can stand only once. Out of some 5,500 compounds screened, about 2,000 (36%) were called active. Another 18% or so got no clear call; they are omitted. No stated cut-off is given here; in the data, active means normalized growth mostly below about 0.91 (no sharp cut-off); inconclusive means no clear call, values can overlap the other calls; inactive means mostly above about 0.92. The list shows a part of the results.

Test: chemical genetic growth profiling, strain panel (AID 1159580);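 further: tested at 20 µM; growth read once vehicle control cultures reached saturation at 30 °C; 1 = growth at the plate median or of vehicle wells; lower values mean less growth of the strain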
Conditions: S. cerevisiae deletion strains, growth OD

Measured: normalized growth

O=C1CCCC2C3CC(CN12)[C@@H]1CCCCN1C3 (stereo not given in full)
inactive: locus YAL013W, strain DEP1, active compounds read low 1.02 | locus YAL021C, strain ccr4, active compounds read low 0.988 | locus YAL026C, strain drs2, active compounds read low 1.01 | locus YAL030W, strain snc1, active compounds read low 0.995 | locus YBL061C, strain skt5, active compounds read low 0.995 | locus YBR009C, strain hhf1, active compounds read low 0.999 | locus YBR021W, strain FUR4, active compounds read low 1.04 | locus YBR023C, strain chs3, active compounds read low 1 | locus YBR171W, strain sec66, active compounds read low 0.992 | locus YBR229C, strain ROT2, active compounds read low 0.985 | locus YBR231C, strain swc5, active compounds read low 0.996 | locus YBR279W, strain paf1, active compounds read low 1 | locus YCL011C, strain gbp2, active compounds read low 0.995 | locus YCL016C, strain dcc1, active compounds read low 0.993 | locus YCL029C, strain bik1, active compounds read low 0.982 | locus YCL061C, strain MRC1, active compounds read low 0.998 | locus YCL069W, strain vba3, active compounds read low 0.999 | locus YCR088W, strain abp1, active compounds read low 0.987 | locus YDL005C, strain med2, active compounds read low 0.991 | locus YDL035C, strain GPR1, active compounds read low 1.02 | locus YDL040C, strain nat1, active compounds read low 0.991 | locus YDL074C, strain BRE1, active compounds read low 1 | locus YDL101C, strain DUN1, active compounds read low 0.988 | locus YDL134C, strain PPH21, active compounds read low 0.993 | locus YDL185W, strain tfp1, active compounds read low 0.984 | locus YDL192W, strain arf1, active compounds read low 0.987 | locus YDR001C, strain nth1, active compounds read low 1 | locus YDR069C, strain doa4, active compounds read low 1.01 | locus YDR101C, strain arx1, active compounds read low 0.988 | locus YDR137W, strain rgp1, active compounds read low 1.01 | locus YDR159W, strain sac3, active compounds read low 0.987 | locus YDR162C, strain NBP2, active compounds read low 1.01 | locus YDR195W, strain ref2 0.981 | locus YDR297W, strain sur2, active compounds read low 0.993 | locus YDR318W, strain mcm21, active compounds read low 1 | locus YDR334W, strain swr1, active compounds read low 1.02 | locus YDR335W, strain msn5, active compounds read low 0.998 | locus YDR388W, active compounds read low 0.997 | locus YDR392W, strain spt3, active compounds read low 0.927 | locus YDR502C, strain sam2, active compounds read low 0.989 | locus YEL003W, strain gim4, active compounds read low 1 | locus YEL037C, strain rad23, active compounds read low 1.01 | locus YEL061C, strain CIN8 (second series), active compounds read low 0.998 | locus YEL061C, strain CIN8, active compounds read low 0.997 | locus YER015W, strain faa2, active compounds read low 1.01 | locus YER016W, strain bim1, active compounds read low 0.995 | locus YER110C, active compounds read low 0.977 | locus YER111C, strain swi4, active compounds read low 0.998 | locus YER155C, strain BEM2 (second series), active compounds read low 1.02 | locus YER155C, strain BEM2, active compounds read low 0.98 | locus YER167W, strain BCK2, active compounds read low 1.01 | locus YFR010W, strain ubp6, active compounds read low 1 | locus YGL078C, strain dbp3, active compounds read low 0.995 | locus YGL086W, strain mad1, active compounds read low 1 | locus YGL167C, strain pmr1, active compounds read low 0.991 | locus YGL173C, strain kem1, active compounds read low 0.979 | locus YGL227W, strain vid30, active compounds read low 1 | locus YGL240W, strain doc1, active compounds read low 1 | locus YGL248W, strain PDE1, active compounds read low 0.995 | locus YGL253W, strain hxk2, active compounds read low 1 | locus YGR078C, strain PAC10, active compounds read low 1.01 | locus YGR135W, strain pre9, active compounds read low 1 | locus YGR229C, strain SMI1, active compounds read low 1.02 | locus YGR252W, strain gcn5, active compounds read low 1 | locus YHR013C, strain ard1, active compounds read low 0.984 | locus YHR027C, strain rpn1, active compounds read low 0.988 | locus YHR030C, strain SLT2, active compounds read low 0.993 and 0.983 | locus YHR079C, strain IRE1 (second series), active compounds read low 1 | locus YHR079C, strain IRE1, active compounds read low 1.01 | locus YHR094C, strain hxt1, active compounds read low 0.982 | locus YHR129C, strain ARP1, active compounds read low 0.983 | locus YHR142W, strain chs7, active compounds read low 0.996 | locus YHR200W, strain rpn10, active compounds read low 0.997 | locus YIL066C, strain RNR3, active compounds read low 1 | locus YIL073C, strain SPO22, active compounds read low 1.02 | locus YIL125W, strain kgd1, active compounds read low 0.994 | locus YIR030C, strain dcg1, active compounds read low 0.993 | locus YJL092W, strain hpr5, active compounds read low 1 | locus YJL095W, strain BCK1 (second series), active compounds read low 0.99 | locus YJL095W, strain BCK1, active compounds read low 0.983 and 0.957 | locus YJL115W, strain asf1, active compounds read low 0.989 | locus YJL129C, strain trk1, active compounds read low 0.99 | locus YJL134W, strain LCB3, active compounds read low 0.997 | locus YJL154C, strain vps35, active compounds read low 0.993 | locus YJL164C, strain tpk1, active compounds read low 1 | locus YJL166W, strain qcr8, active compounds read low 0.989 | locus YJL168C, strain set2, active compounds read low 1 | locus YJL187C, strain SWE1 (second series), active compounds read low 0.987 | locus YJL187C, strain SWE1, active compounds read low 0.996 | locus YJR043C, strain POL32, active compounds read low 1.04 | locus YJR066W, strain TOR1, active compounds read low 0.992 | locus YKL009W, strain mrt4, active compounds read low 0.974 | locus YKL068W, active compounds read low 0.99 | locus YKL085W, strain MDH1 (second series), active compounds read low 1.01 | locus YKL085W, strain MDH1, active compounds read low 1.01 | locus YKL160W, strain elf1, active compounds read low 0.982 | locus YKR001C, strain vps1, active compounds read low 1.01 | locus YKR026C, strain gcn3, active compounds read low 0.99 | locus YKR091W, strain srl3, active compounds read low 1 | locus YLL001W, strain dnm1, active compounds read low 0.979 | locus YLL026W, active compounds read low 0.989 | locus YLL041C, strain sdh2, active compounds read low 1 | locus YLR027C, strain aat2, active compounds read low 0.99 | locus YLR039C, strain RIC1, active compounds read low 1.04 | locus YLR058C, strain SHM2, active compounds read low 0.992 | locus YLR102C, strain apc9, active compounds read low 0.992 | locus YLR113W, strain HOG1, active compounds read low 0.977 | locus YLR221C, strain rsa3, active compounds read low 0.981 | locus YLR258W, strain gsy2, active compounds read low 0.999 | locus YLR262C, strain YPT6 (second series), active compounds read low 0.986 | locus YLR262C, strain YPT6, active compounds read low 1.04 | locus YLR268W, strain sec22, active compounds read low 0.979 | locus YLR320W, strain mms22, active compounds read low 0.979 | locus YLR330W, strain CHS5, active compounds read low 1.01 | locus YLR342W, strain FKS1 (second series), active compounds read low 1.01 | locus YLR342W, strain FKS1, active compounds read low 1.01 | locus YLR357W, strain rsc2, active compounds read low 0.979 | locus YLR370C, strain arc18, active compounds read low 1 | locus YLR371W, strain rom2, active compounds read low 0.984 | locus YLR384C, strain iki3, active compounds read low 1.01 | locus YLR418C, strain cdc73, active compounds read low 1.02 | locus YML016C, strain PPZ1, active compounds read low 0.978 | locus YML032C, strain rad52, active compounds read low 1 | locus YML120C, strain ndi1, active compounds read low 0.996 | locus YML124C, strain tub3, active compounds read low 0.991 | locus YMR058W, strain fet3, active compounds read low 1.01 | locus YMR078C, strain ctf18, active compounds read low 0.991 | locus YMR125W, strain sto1, active compounds read low 0.975 | locus YMR129W, active compounds read low 0.995 | locus YMR205C, strain PFK2, active compounds read low 0.978 | locus YMR223W, strain ubp8, active compounds read low 0.995 | locus YMR231W, strain pep5, active compounds read low 0.999 | locus YMR307W, strain GAS1, active compounds read low 1.06 | locus YNL067W, strain RPL9B, active compounds read low 0.993 | locus YNL071W, strain lat1, active compounds read low 0.997 | locus YNL153C, strain GIM3, active compounds read low 0.993 | locus YNL183C, strain NPR1, active compounds read low 0.967 | locus YNL209W, strain ssb2, active compounds read low 1 | locus YNL233W, strain BNI4, active compounds read low 0.998 | locus YNL248C, strain rpa49, active compounds read low 0.993 | locus YNL250W, strain rad50, active compounds read low 0.984 | locus YNL271C, strain bni1, active compounds read low 0.991 | locus YNL298W, strain CLA4, active compounds read low 1 | locus YNL307C, strain MCK1, active compounds read low 0.985 | locus YNL322C, strain KRE1 (second series), active compounds read low 0.979 | locus YNR049C, strain mso1, active compounds read low 0.994 | locus YNR052C, strain pop2, active compounds read low 0.993 | locus YOL006C, strain TOP1, active compounds read low 0.968 | locus YOL012C, strain htz1 2.29 | locus YOL147C, strain pex11, active compounds read low 0.992 | locus YOR001W, strain rrp6, active compounds read low 1.03 | locus YOR061W, strain CKA2, active compounds read low 0.988 | locus YOR069W, strain VPS5, active compounds read low 0.982 | locus YOR070C, strain gyp1, active compounds read low 1.02 | locus YOR080W, strain dia2, active compounds read low 0.986 | locus YOR083W, strain WHI5, active compounds read low 0.973 | locus YOR106W, strain vam3, active compounds read low 1 | locus YOR136W, strain idh2, active compounds read low 0.985 | locus YOR144C, strain elg1, active compounds read low 0.998 | locus YOR184W, strain ser1, active compounds read low 0.991 | locus YOR231W, strain MKK1, active compounds read low 1.01 | locus YOR265W, strain rbl2, active compounds read low 1 | locus YOR270C, strain vph1, active compounds read low 1.03 | locus YOR290C, strain snf2, active compounds read low 0.975 | locus YOR316C, strain cot1, active compounds read low 0.993 | locus YPL051W, strain arl3, active compounds read low 0.993 | locus YPL078C, strain atp4, active compounds read low 0.997 | locus YPL106C, strain sse1, active compounds read low 0.968 | locus YPL240C, strain hsp82, active compounds read low 0.999 | locus YPL256C, strain CLN2, active compounds read low 1.01 | locus YPR119W, strain clb2, active compounds read low 0.999 | locus YPR141C, strain kar3, active compounds read low 0.982 | locus YPR163C, strain tif3, active compounds read low 0.996 | locus YPR167C, strain met16, active compounds read low 0.995 | strain wtn01, active compounds read low 0.967
